Screen size: about 150,000 compounds; about 190 (0.13%) were called active. Inconclusive results (about 2%) are left out. The call rests on the fitted dose curve; in most records, active means well fitted inhibition curve with a large enough effect; inconclusive means small, poorly fitted or top-dose-only effect; inactive means flat fitted curve, though single readings scatter. The full list was thinned out, with actives kept by preference.
These molecules were tested against Polyunsaturated fatty acid lipoxygenase ALOX12 (Homo sapiens) (UniProt P18054) (assay: qHTS Assay for Inhibitors of 12-hLO (12-human lipoxygenase)). Conditions: purified 12-hLO, xylenol orange hydroperoxide absorbance; series mostly up to 57.1 µM; activity change, negative = inhibition: at the top concentration.
Chain of Polyunsaturated fatty acid lipoxygenase ALOX12 (Homo sapiens) (P18054 whole entry, looked up): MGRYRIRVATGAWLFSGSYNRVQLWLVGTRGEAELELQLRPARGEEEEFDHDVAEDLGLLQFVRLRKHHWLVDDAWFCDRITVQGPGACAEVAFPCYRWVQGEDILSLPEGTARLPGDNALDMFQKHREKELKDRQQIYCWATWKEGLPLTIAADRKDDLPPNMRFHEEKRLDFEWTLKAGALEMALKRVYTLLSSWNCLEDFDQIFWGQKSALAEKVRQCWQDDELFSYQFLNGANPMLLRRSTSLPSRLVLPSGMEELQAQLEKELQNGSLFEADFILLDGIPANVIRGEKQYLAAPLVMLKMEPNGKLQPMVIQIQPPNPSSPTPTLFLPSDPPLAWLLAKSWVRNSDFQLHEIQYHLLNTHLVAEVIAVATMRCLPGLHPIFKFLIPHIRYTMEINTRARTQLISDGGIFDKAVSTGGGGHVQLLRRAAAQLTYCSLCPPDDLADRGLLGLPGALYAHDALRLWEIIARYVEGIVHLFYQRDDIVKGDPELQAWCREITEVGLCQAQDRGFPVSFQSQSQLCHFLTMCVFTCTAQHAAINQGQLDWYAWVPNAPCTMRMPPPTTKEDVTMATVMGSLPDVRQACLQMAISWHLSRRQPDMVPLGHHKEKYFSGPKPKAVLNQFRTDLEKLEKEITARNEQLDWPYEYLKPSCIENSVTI
From the text: Assay Provider: Holman, T.R., University of California, Santa Cruz Screening Center PI: Austin, C.P. Screening Center: NIH Chemical Genomics Center [NCGC] Human lipoxygenase 12hLO is a member of the closely related lipoxygenase family of enzymes which catalyze the site-specific oxidation of arachidonic acid to various hormone precursor molecules and as such is a candidate for drug development in a variety of disease areas, such as cancer and inflammation. Inhibition of 12hLO activity was screened by utilizing arachidonic acid as a substrate. The extent of hydroperoxide product formation was measured by a secondary chromogenic reaction in which xylenol orange (XO, Sigma-Aldrich, cat. number 39,818-7) reacts with the ferric ions produced from the reaction between the hydroperoxide and ferrous ions. The Fe(III)-XO complex is characterized with red-shifted absorbance at 560 nm. A purified preparation of human 12hLO was supplied by Professor Ted Holman, University of California, Santa Cruz.
Assay Protocol: Buffer: 25 mM Hepes pH 7.0, 0.01% Triton X-100. Reagents/Controls: Buffer in columns 3 and 4 as negative control (no enzyme). Substrate solution: 40 uM arachidonic acid (Sigma-Aldrich, St. Louis, MO) final concentration dispensed throughout the plate. Enzyme: 150 nM 12hLO final concentration in columns 1, 2, 5-48. Column 1 is neutral (100% activity). Column 2 contained pin-transferred titration of NDGA (nordihidroguaiaretic acid, Sigma-Aldrich, N 5023, top concentration 20 mM in DMSO, then 1:3 dilution in duplicate). (Dilution factor: 23 nL into 4 uL.) Chromogenic detection reagent (divalent iron/xylenol orange, Fe-XO): 200 uM xylenol orange plus 300 uM ferrous ammonium sulfate prepared freshly in 50 mM sulfuric acid. Assay Steps: Three uL of enzyme were dispensed to 1536-well Greiner black clear bottom plates. Compounds and controls (23 nL) were transferred via Kalypsys PinTool. The plates were incubated for 15 min at room temperature, and then 1 uL of substrate solution was added to start the reaction. After room temperature incubation for 30 minutes, 4 uL of Fe-XO solution was added to each well and the plates were incubated for 30 min. The absorbance at 405 and 573 nm were measured using ViewLux (Perkin-Elmer) High-throughput CCD imager and absorbance protocol settings. The 573-to-405 absorbance ratio was used to compute reaction progress.
For `Cc1cc2oc(=O)cc(-c3ccccc3)c2c(C)c1/C=C/c1ccc(F)cc1`, the activity change, negative = inhibition was -3.71% [at 0.00818 µM] (inactive).
For `O=C(CSc1ccccc1)Nc1nnc(/C=C/c2ccccc2)s1`, the “activity change, negative = inhibition” value was 2.65% (inactive).
For `COc1ccc(CCC(=O)OCC(=O)Nc2ccc(C)c(S(=O)(=O)N(C)C)c2)cc1`, the “activity change, negative = inhibition” value was -0.448% (inactive).
With `CC(=O)c1c(C)[nH]c(C(=O)OCC(=O)Nc2cc(S(=O)(=O)N3CCCCC3)ccc2C)c1C` the “activity change, negative = inhibition” value was 2.06% (inactive).
In the case of `N#Cc1ccsc1NC(=O)CN1CCN(S(=O)(=O)c2cc(Cl)ccc2Cl)CC1`, the “activity change, negative = inhibition” value is reported as -0.442% (inactive).
In the case of `CC1=C(C/C=C(\C)CCCC(C)CCCC(C)CCCC(C)C)C(=O)c2ccccc2C1=O` (stereo not drawn), the activity change, negative = inhibition is reported as -5.67% [at 0.00818 µM] (inactive).
`COC(=O)C1=NNC2(c3ccc(C)cc3)C(=O)N(c3cccc(C)c3C)C(=O)C12` (stereo not drawn) was tested, and the “activity change, negative = inhibition” value was 0.273% (inactive).
With `CC1(C)O[C@@H]2C[C@@H]3[C@H]4C[C@@H](F)C5=CC(=O)C=C[C@]5(C)[C@@]4(F)[C@@H](O)C[C@]3(C)[C@]2(C(=O)CO)O1` the activity change, negative = inhibition was -0.431% [at 0.00818 µM] (inactive).
`CCN(/N=C/c1ccccc1)c1cc(=O)n(C)c(=O)[nH]1` was tested, and the “activity change, negative = inhibition” value was 1.89% (inactive).
In the case of `Cc1cccc([C@H]2[C@@H]3C=CC[C@@H](C)[C@@H]3C(=O)N2Cc2ccccc2)c1`, the activity change, negative = inhibition is reported as -6.11% [at 0.00818 µM] (inactive).
In the case of `COc1ccc(Cl)cc1NC(=O)CNc1ccccc1F`, the “activity change, negative = inhibition” value is reported as -1.57% (inactive).
In the case of `Cc1nc2ccccc2c(=O)n1CCCn1ccnc1`, the “activity change, negative = inhibition” value is reported as -0.99% (inactive).
`Cc1cc2oc(=O)cc(-c3ccccc3)c2c(C)c1-c1ccc(OC(F)(F)F)cc1` was tested, and the activity change, negative = inhibition was -2.23% [at 0.00818 µM] (inactive).
In the case of `O=C(Cn1nc(CNc2ccc(Cl)cc2)[n+]2c1CCCCC2)c1ccc(Cl)cc1`, the “activity change, negative = inhibition” value is reported as -14.1% (inactive).
`CCOc1ccc(-c2n[nH]c(=S)n2/N=C/c2cc3c(cc2[N+](=O)[O-])OCO3)cc1` was tested, and the “activity change, negative = inhibition” value was -5.47% (inactive).
In the case of `Cc1ccnc(N2CCC(C(=O)NC3CCCCCC3)CC2)n1`, the “activity change, negative = inhibition” value is reported as -2.17% (inactive).
In the case of `N#C/C=C\Oc1ccc(Cl)cc1N`, the Potency is reported as 22.4 µM (active).
With `COc1ccc(NS(=O)(=O)c2ccc(NC(=S)NC(=O)CC(C)C)cc2)cc1` the Potency was 15.8 µM (active).
In the case of `CCCCC(CC(C)O)c1n[nH]c(=S)n1-c1ccccc1` (stereo not drawn), the “activity change, negative = inhibition” value is reported as 2.18% (inactive).
`NNc1nnc(NN)c2ccccc12` was tested, and the activity change, negative = inhibition was -2.71% [at 0.00818 µM] (inactive).
With `CCCCC/C=C\C/C=C\C/C=C\CCCCC(=O)NCC(=O)O` the “activity change, negative = inhibition” value was 5.86% (inactive).
In the case of `COC(=O)Cc1ccc(NC(=S)NCc2ccc(Cl)cc2)cc1`, the “activity change, negative = inhibition” value is reported as -16.8% (inactive).
For `CN(C)CCCNC(=S)NCc1ccc(Cl)cc1`, the “activity change, negative = inhibition” value was -4.25% (inactive).
In the case of `CCCCCCCC/C=C\CCCCCCCC(=O)NCC(=O)O`, the “activity change, negative = inhibition” value is reported as 3.9% (inactive).
For `COC(=O)C1=C(C(=O)OC)[C@@H]2N(Cc3ccccc3)c3ccccc3[C@@]23C[C@@H](C(=O)OC)N(S(=O)(=O)c2ccc(C(F)(F)F)cc2)C3=N1`, the activity change, negative = inhibition was -1.93% [at 11.4 µM] (inactive).
With `CNC(=O)NC(=O)C(OC(=O)c1cccc(S(=O)(=O)N2CCCCC2)c1)c1ccccc1` (stereo not drawn) the “activity change, negative = inhibition” value was 2.13% (inactive).
With `O=C(/C=C/c1ccc([N+](=O)[O-])cc1)NCCSCc1ccco1` the “activity change, negative = inhibition” value was -1.35% (inactive).
In the case of `CCCCC/C=C\CC1OC1CCCCCCCC(=O)O` (stereo not drawn), the “activity change, negative = inhibition” value is reported as -6.12% (inactive).
`COc1ccc(-c2nnc(SCc3cccnc3)o2)cc1` was tested, and the “activity change, negative = inhibition” value was -1.27% (inactive).
In the case of `Cn1nccc1CNC(=O)c1ccnn1C`, the “activity change, negative = inhibition” value is reported as 0.98% (inactive).
In the case of `Cc1ccc(-c2cc(C(=O)NCc3cn(C)nc3C)c3cc(Br)ccc3n2)cc1`, the “activity change, negative = inhibition” value is reported as 2.04% (inactive).
`CC1=C(C(=O)Nc2cc(C)ccn2)C(c2cnn(C)c2)C2=C(CC(c3ccccc3)CC2=O)N1` (stereo not drawn) was tested, and the “activity change, negative = inhibition” value was -1.69% (inactive).
`C[C@H]1Cc2c(-c3ccccc3)nc3c(c2CO1)CN(S(=O)(=O)c1ccc(Cl)c2nonc12)CC3` was tested, and the activity change, negative = inhibition was -3.11% [at 11.4 µM] (inactive).
In the case of `CC(=O)Nc1ccc(S(=O)(=O)NCC(=O)OCc2cc(=O)oc3ccc4ccccc4c23)cc1`, the “activity change, negative = inhibition” value is reported as 1.72% (inactive).
In the case of `COc1ccc(-c2nnc(SC(=O)N3c4ccccc4Sc4ccccc43)o2)cc1`, the Potency is reported as 14.1 µM (active).
With `CC1=C(/C=C/C(C)=C/C=C/C(C)=C/C=C/C=C(C)/C=C/C=C(C)/C=C/C(=O)[C@]2(C)C[C@@H](O)CC2(C)C)C(C)(C)C[C@H](O)C1` the activity change, negative = inhibition was -3.45% [at 0.00818 µM] (inactive).
In the case of `CCCCC/C=C\C/C=C\CCCCCCCCCC(=O)NCC(=O)O`, the “activity change, negative = inhibition” value is reported as 0.691% (inactive).
In the case of `O=C(CN1CCN(c2ccc(O)cc2)CC1)NC1CCCc2ccccc21` (stereo not drawn), the “activity change, negative = inhibition” value is reported as -5.85% (inactive).
`NS(=O)(=O)c1ccc(CNC(=O)c2ccc(Cl)cc2[N+](=O)[O-])cc1` was tested, and the “activity change, negative = inhibition” value was -2.13% (inactive).
For `CC(C)Oc1ccc(CCc2n[nH]c(=S)n2Cc2ccccc2)cc1`, the Potency was 31.6 µM (active).
For `CC(NC(=O)CCC(=O)N1CCN(S(=O)(=O)c2ccc(Cl)cc2)CC1)c1ccccc1` (stereo not drawn), the “activity change, negative = inhibition” value was -1.88% (inactive).
`CCOC(=O)C1C/C(=C\C(C)=O)c2cccc(C(F)(F)F)c2O1` (stereo not drawn) was tested, and the activity change, negative = inhibition was -1.22% [at 0.00818 µM] (inactive).
In the case of `CCOc1ccc2nc(C(=O)N3CCCC(C)C3)sc2c1` (stereo not drawn), the “activity change, negative = inhibition” value is reported as 0.738% (inactive).
For `Brc1ccc(C2=NCCC(c3ccccc3)O2)cc1` (stereo not drawn), the activity change, negative = inhibition was 0.263% [at 0.00818 µM] (inactive).
In the case of `O=C1OCCN1C(=O)[C@H]1[C@H](c2ccc(F)cc2)C(c2ccccc2)=NN1c1ccc(Br)cc1`, the activity change, negative = inhibition is reported as -8.73% [at 0.00818 µM] (inactive).
In the case of `CCOC(=O)C1=C(NC(=S)NC(=O)c2ccccc2)c2ccccc2CC1(C)C`, the Potency is reported as 25.1 µM (active).
With `COc1ccc(-c2c(C)cc3oc(=O)cc(-c4ccccc4)c3c2C)cc1OC` the activity change, negative = inhibition was -1.07% [at 0.00818 µM] (inactive).
`CCCCCCCC[n+]1cccc(C(=O)N2c3c(nc(N)[nH]c3=O)NC(C)C2C)c1` (stereo not drawn) was tested, and the “activity change, negative = inhibition” value was -3.59% (inactive).
For `CC(C)(C)C1CCC(=NNC(=O)c2ccc(Br)o2)CC1` (stereo not drawn), the “activity change, negative = inhibition” value was 7.26% (inactive).
For `COC(=O)CN1C(=S)N(c2ccccc2)C(=O)C1CC(=O)Nc1ccc(Cl)cc1` (stereo not drawn), the “activity change, negative = inhibition” value was -15.2% (inactive).
With `O=c1cc(CN2CCN(S(=O)(=O)/C=C/c3ccccc3)CC2)c2ccc(O)cc2o1` the “activity change, negative = inhibition” value was -3.24% (inactive).
With `COC(=O)c1c(NC(=O)CN2C(=O)NC(CCc3ccccc3)C2=O)sc2c1CCCCC2` (stereo not drawn) the “activity change, negative = inhibition” value was -1.26% (inactive).
`O=C(Cc1ccccc1)NC(=S)Nc1ccc(N2CCCCC2)cc1` was tested, and the “activity change, negative = inhibition” value was -4.31% (inactive).
In the case of `COC(=O)c1c(NC(=O)COC(=O)[C@@H](NS(=O)(=O)c2ccccc2)C(C)C)sc2c1CCC2`, the “activity change, negative = inhibition” value is reported as -1.84% (inactive).
`COc1cc(NC(=O)Nc2ccc(C)cc2)cc([N+](=O)[O-])c1` was tested, and the “activity change, negative = inhibition” value was 0.524% (inactive).
For `Cc1ccc(C2=NN(C(=O)CSc3nc(N)cc(N)n3)C(c3ccco3)C2)cc1` (stereo not drawn), the “activity change, negative = inhibition” value was -1.7% (inactive).
In the case of `Cc1nn(-c2ccccc2)c(C)c1/C=N/NC(=O)CSc1nc2ccccc2c(=O)n1-c1ccccc1`, the “activity change, negative = inhibition” value is reported as -0.304% (inactive).
`Cc1cccc(N2CCN(C(=O)/C=C/c3ccco3)CC2)c1C` was tested, and the “activity change, negative = inhibition” value was -3.72% (inactive).

Source: PubChem BioAssay AID1452 (National Center for Advancing Translational Sciences (NCATS), 2008)
Further: nearly all actives have a fitted effect of over 55% in size.
On the % scale 0 is the no-effect control and ±100 the full control effect; potency means the concentration at half of the fitted maximal effect.
